# Measured values reported in the supplement of paper PMC8728848.
# This is one part of a sample in which the strongest signals are shown more often than they occur.
# B1: P-Selectin (Mus musculus), Q01102 (protein)
# chain: MAGCPKGSWTPRLRSVILGGAQLIWFSALISELVNQKEVAAWTYNYSTKAYSWNNSRVFCRRHFTDLVAIQNKNEIAHLNDVIPFFNSYYWIGIRKINNKWTWVGTNKTLTEEAENWADNEPNNKKNNQDCVEIYIKSNSAPGKWNDEPCFKRKRALCYTASCQDMSCSNQGECIETIGSYTCSCYPGFYGPECEYVKECGKVNIPQHVLMNCSHPLGEFSFNSQCTFSCAEGYELDGPGELQCLASGIWTNNPPKCDAVQCQSLEAPPHGTMACMHPIAAFAYDSSCKFECQPGYRARGSNTLHCTGSGQWSEPLPTCEAIACEPPEIPIHGSMDCVPSTGTFGYNSSCTFLCAEGFVLKGNDAIQCADSGQWTAPAPFCEALQCPEFPVPSKAQVNCSDPFGTLTYQSVCSFSCDEGSLLVGASVIRCLATGHWNGAPPECQAVSCAPMLSPENGSMTCVQPLGNSTYKSTCQFMCDEGFYLSGPERLDCSPSGHWTGTPPTCEAIKCPGIFAPEQGNLDCSHVHGEFGVGSICHFSCNEDFELLGSENVECTVSGRWSAPPPTCKGITSLPAPAVRCPALTTPGQGTMSCQHHLGSFGPNTTCYFGCKTGFTLRGANSLRCRASGQWTAVTPMCRAVKCSELHMDTAVAMNCSNPWGNFSYGSTCTFQCPEGQSLNGSVRATCREDGHWSDAMPTCQAGTLTIQEALTYLGGAVASTTGLAVGGTLLALLRKRLRKKDDGKCPLNPHSHLGTYGVFTNAAYDPTP
# Experiments:
# Experiment in all cases: glycan array binding signal (z-score within array); higher = stronger binding
# Conditions in all cases: glycan notation: IUPAC condensed, linker removed
# [1] = molecular target: Fuc(a1-2)Gal(b1-3)GalNAc(b1-3)Gal
# Outline: (§1)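 Glycan array data were curated from 3228 arrays in the Consortium for Functional Glycomics database and kept only where the protein sequence was available. Glycan names were converted to IUPAC-condensed notation, and columns mapping to the same glycan were averaged. The binding signal is a within-array Z-score, averaged across arrays of the same protein sequence at different concentrations or buffers and across linkers. Negative Z-scores can be read as non-binding.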
# [2] = molecular target: Fuc(a1-2)Gal(b1-3)GalNAc(b1-4)[Neu5Ac(a2-3)]Gal(b1-4)Glc
# Outline: as §1
# [3] = molecular target: Fuc(a1-3)[Gal(b1-4)]GlcNAc6S
# Outline: as §1
# [4] = molecular target: Fuc(a1-3)[Gal3S(b1-4)]Glc6S
# Outline: as §1
# [5] = molecular target: Fuc(a1-3)[Gal3S(b1-4)]GlcNAc6S
# Outline: as §1
# [6] = molecular target: Gal(b1-3)GlcNAc(b1-3)Gal(b1-4)Glc
# Outline: as §1
# [7] = molecular target: Gal(b1-3)[Fuc(a1-4)]GlcNAc(b1-3)Gal(b1-3)[Fuc(a1-4)]GlcNAc
# Outline: as §1
# [8] = molecular target: Gal(b1-3)[GlcNAc(b1-6)]GalNAc
# Outline: as §1
# [9] = molecular target: Gal(b1-4)GlcNAc(b1-3)Gal(b1-4)GlcNAc
# Outline: as §1
# [10] = molecular target: Gal(b1-4)GlcNAc(b1-3)[Gal(b1-4)GlcNAc(b1-6)]GalNAc
# Outline: as §1
# [11] = molecular target: Gal3S(b1-3)[Fuc(a1-4)]GlcNAc
# Outline: as §1
# [12] = molecular target: Gal3S(b1-4)Glc
# Outline: as §1
# [13] = molecular target: Gal3S(b1-4)[Fuc(a1-3)]Glc
# Outline: as §1
# [14] = molecular target: Gal3S6S(b1-4)GlcNAc
# Outline: as §1
# [15] = molecular target: Gal6S(b1-4)GlcNAc
# Outline: as §1
# [16] = molecular target: Glc(a1-4)Glc
# Outline: as §1
# [17] = molecular target: GlcNAc(b1-3)Gal(b1-4)Glc
# Outline: as §1
# [18] = molecular target: GlcNAc(b1-3)[GlcNAc(b1-6)]Gal(b1-4)GlcNAc
# Outline: as §1
# [19] = molecular target: GlcNAc(b1-4)Gal(b1-4)GlcNAc
# Outline: as §1
# [20] = molecular target: Kdn(a2-3)Gal(b1-3)GlcNAc
# Outline: as §1
# [21] = molecular target: Neu5Ac(a2-3)Gal(b1-3)GalNAc(b1-3)Gal(b1-4)GlcNAc
# Outline: as §1
# [22] = molecular target: Neu5Ac(a2-3)Gal(b1-3)GlcNAc
# Outline: as §1
# [23] = molecular target: Neu5Ac(a2-3)Gal(b1-3)[Neu5Ac(a2-3)Gal(b1-4)]GlcNAc
# Outline: as §1
# [24] = molecular target: Neu5Ac(a2-3)Gal(b1-4)GlcNAc(b1-2)Man(a1-3)[Neu5Ac(a2-3)Gal(b1-4)GlcNAc(b1-2)Man(a1-6)]Man(b1-4)GlcNAc(b1-4)GlcNAc
# Outline: as §1
# [25] = molecular target: Neu5Ac(a2-3)GalNAc
# Outline: as §1
# [26] = molecular target: Neu5Ac(a2-3)[GalNAc(b1-4)]Gal(b1-4)Glc
# Outline: as §1
# [27] = molecular target: Neu5Ac(a2-3)[Neu5Ac(a2-6)]GalNAc
# Outline: as §1
# [28] = molecular target: Neu5Ac(a2-6)Gal(b1-4)GlcNAc(b1-2)Man(a1-6)[GlcNAc(b1-2)Man(a1-3)]Man(b1-4)GlcNAc(b1-4)GlcNAc
# Outline: as §1
# [29] = molecular target: Neu5Gc(a2-3)Gal(b1-3)[Fuc(a1-4)]GlcNAc
# Outline: as §1
binder,measurement,setting,value
B1,glycan array binding signal (z-score),[1],-0.303
same,glycan array binding signal (z-score),[2],-0.426
same,glycan array binding signal (z-score),[3],2.1
same,glycan array binding signal (z-score),[4],3.7
same,glycan array binding signal (z-score),[5],3.95
same,glycan array binding signal (z-score),[6],-0.261
same,glycan array binding signal (z-score),[7],0.199
same,glycan array binding signal (z-score),[8],-0.4
same,glycan array binding signal (z-score),[9],-0.29
same,glycan array binding signal (z-score),[10],-0.495
same,glycan array binding signal (z-score),[11],3.6
same,glycan array binding signal (z-score),[12],-0.174
same,glycan array binding signal (z-score),[13],4.89
same,glycan array binding signal (z-score),[14],1.4
same,glycan array binding signal (z-score),[15],-0.055
same,glycan array binding signal (z-score),[16],-0.562
same,glycan array binding signal (z-score),[17],-0.616
same,glycan array binding signal (z-score),[18],-0.63
same,glycan array binding signal (z-score),[19],-0.478
same,glycan array binding signal (z-score),[20],-0.37
same,glycan array binding signal (z-score),[21],-0.354
same,glycan array binding signal (z-score),[22],-0.3
same,glycan array binding signal (z-score),[23],-0.297
same,glycan array binding signal (z-score),[24],-0.154
same,glycan array binding signal (z-score),[25],-0.381
same,glycan array binding signal (z-score),[26],-0.331
same,glycan array binding signal (z-score),[27],0.023
same,glycan array binding signal (z-score),[28],-0.311
same,glycan array binding signal (z-score),[29],3.75
